Active and inactive are the calls of the source.
Tests used:
[1] = E. coli DRC41 culture turbidity changes, primary screen, E. coli filamentation inducer project, strain DRC41, OD650, 48 h (AID 1152);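 note: E. coli MC1000 strain DRC41 lacking acrAB efflux pump and sulA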; settings: E. coli DRC41 (acrAB sulA), higher = more signal, called active from +8 up or from −8 down
[2] = small-molecule binders of probe aLefty1, primary screen, biochemical, small-molecule microarray, 635/667 nm fluorescence (AID 1153); settings: higher = more signal;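 note: score merges spot fluorescence with signal-to-noise ratio from the scanned slide images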
[3] = PSAC antagonists in infected red cells, primary screen, cell-based, P. falciparum Indochina, OD700, 1 h (AID 1154); settings: P. falciparum Indochina infected RBC osmotic lysis, higher = more signal, called active from +8 up or from −8 down
[4] = PSAC antagonists in infected red cells, primary screen, cell-based, P. falciparum Indochina, OD700, 2 h (AID 1155);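 note: lysis reports solute entry through the parasite surface anion channel PSAC; channel blockers reduce lysis of infected cells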; settings: P. falciparum Indochina infected erythrocytes, osmotic lysis OD700; higher = more signal, called active from +8 up or from −8 down
[5] = osmotic lysis modulators in infected erythrocytes, primary screen, PSAC antagonist project, cell-based, P. falciparum Indochina, OD700, 3 h (AID 1156); settings: higher = more signal, called active from +8 up or from −8 down
[6] = PSAC antagonists in infected red cells, primary screen, cell-based, P. falciparum Indochina, OD700, 18 h (AID 1157); settings: P. falciparum Indochina infected erythrocytes, osmotic lysis OD700, 18 h; higher = more signal, called active from +8 up or from −8 down
[7] = modulators of S6 phosphorylation in cells, primary screen, cell-based, A549, cytoblot, luminescence, serum-stimulated (AID 1158); settings: A549 phospho-S6 cytoblot, 5 h, higher = more signal;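 note: serum-stimulated A549 lung adenocarcinoma cells; signal is phosphorylated S6 detected by cytoblot immunostaining with HRP secondary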
[8] = target: NADPH oxidase 2 (Homo sapiens) (UniProt P04839); assay: NOX2-dependent H2O2 signal modulators, primary screen, NOX inhibitor project, cell-based, HEK293-NOX2, PMA-stimulated, Amplex Red fluorescence (AID 1159); settings: 45 min, higher = more signal, called active from +8 up or from −8 down; note: test concentration not given here
NADPH oxidase 2 (Homo sapiens), sequence (P04839 whole entry, looked up): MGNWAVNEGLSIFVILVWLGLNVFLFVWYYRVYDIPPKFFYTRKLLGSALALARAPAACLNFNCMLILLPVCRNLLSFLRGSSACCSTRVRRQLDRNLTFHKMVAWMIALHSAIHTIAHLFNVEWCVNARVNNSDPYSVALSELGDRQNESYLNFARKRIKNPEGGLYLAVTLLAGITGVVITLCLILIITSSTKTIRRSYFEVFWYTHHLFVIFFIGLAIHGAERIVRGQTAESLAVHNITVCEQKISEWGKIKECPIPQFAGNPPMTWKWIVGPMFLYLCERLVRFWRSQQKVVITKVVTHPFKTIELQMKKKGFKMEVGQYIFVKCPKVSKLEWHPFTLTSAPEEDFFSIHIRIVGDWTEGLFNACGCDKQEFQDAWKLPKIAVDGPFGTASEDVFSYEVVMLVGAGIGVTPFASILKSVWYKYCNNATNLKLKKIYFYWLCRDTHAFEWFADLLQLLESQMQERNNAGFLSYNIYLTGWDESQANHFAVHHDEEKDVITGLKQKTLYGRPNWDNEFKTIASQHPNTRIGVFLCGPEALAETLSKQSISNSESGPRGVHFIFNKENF

[9] = target: NADPH oxidase 4 (Homo sapiens) (UniProt Q9NPH5); assay: NOX4-dependent H2O2 signal modulators, primary screen, NOX inhibitor project, cell-based, HEK293-NOX4, tetracycline-induced, Amplex Red fluorescence (AID 1160); settings: 45 min, higher = more signal, called active from +8 up or from −8 down
NADPH oxidase 4 (Homo sapiens), sequence (Q9NPH5 whole entry, looked up): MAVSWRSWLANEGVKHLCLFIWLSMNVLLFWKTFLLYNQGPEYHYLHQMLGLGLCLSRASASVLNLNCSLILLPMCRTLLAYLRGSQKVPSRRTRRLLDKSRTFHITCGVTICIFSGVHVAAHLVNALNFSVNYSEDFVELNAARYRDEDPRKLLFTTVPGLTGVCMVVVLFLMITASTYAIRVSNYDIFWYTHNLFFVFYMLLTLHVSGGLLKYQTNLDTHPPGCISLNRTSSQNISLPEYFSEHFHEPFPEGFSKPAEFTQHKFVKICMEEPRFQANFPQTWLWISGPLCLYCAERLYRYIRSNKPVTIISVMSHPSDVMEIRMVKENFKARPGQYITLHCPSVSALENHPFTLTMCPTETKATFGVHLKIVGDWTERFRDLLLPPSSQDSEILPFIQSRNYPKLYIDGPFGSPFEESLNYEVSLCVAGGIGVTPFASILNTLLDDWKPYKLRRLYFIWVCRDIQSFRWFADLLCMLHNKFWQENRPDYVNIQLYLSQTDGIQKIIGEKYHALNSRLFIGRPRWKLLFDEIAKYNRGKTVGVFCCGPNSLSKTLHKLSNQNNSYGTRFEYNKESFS

[10] = target: NADPH oxidase 5 (Homo sapiens) (UniProt Q96PH1); assay: NOX5-dependent H2O2 signal modulators, primary screen, NOX inhibitor project, cell-based, HEK293-NOX5, Amplex Red fluorescence (AID 1161); settings: HEK293-NOX5, ionomycin, 45 min, higher = more signal
NADPH oxidase 5 (Homo sapiens), sequence (Q96PH1 whole entry, looked up): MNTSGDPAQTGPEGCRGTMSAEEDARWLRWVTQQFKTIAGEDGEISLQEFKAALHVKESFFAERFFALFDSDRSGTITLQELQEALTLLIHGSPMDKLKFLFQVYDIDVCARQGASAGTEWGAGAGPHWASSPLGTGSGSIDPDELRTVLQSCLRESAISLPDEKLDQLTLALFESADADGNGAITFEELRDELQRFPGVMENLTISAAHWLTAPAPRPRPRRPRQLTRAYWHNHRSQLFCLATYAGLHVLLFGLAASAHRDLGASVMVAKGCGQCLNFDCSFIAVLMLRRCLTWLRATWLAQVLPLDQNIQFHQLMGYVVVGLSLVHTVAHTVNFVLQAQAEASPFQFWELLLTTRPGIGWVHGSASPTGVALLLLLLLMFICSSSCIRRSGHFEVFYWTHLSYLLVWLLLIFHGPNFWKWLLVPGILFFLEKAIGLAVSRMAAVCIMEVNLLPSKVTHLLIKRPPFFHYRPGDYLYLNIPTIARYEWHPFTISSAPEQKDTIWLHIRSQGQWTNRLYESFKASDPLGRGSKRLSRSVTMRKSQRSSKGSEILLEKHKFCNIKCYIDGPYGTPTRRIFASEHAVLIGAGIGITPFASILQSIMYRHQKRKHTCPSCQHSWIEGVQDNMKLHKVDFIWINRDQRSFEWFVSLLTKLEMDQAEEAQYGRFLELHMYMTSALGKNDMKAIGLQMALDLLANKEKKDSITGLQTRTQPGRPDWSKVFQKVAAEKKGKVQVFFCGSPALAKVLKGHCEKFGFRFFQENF

[11] = A549 cell viability effects, profiling panel, calcein-AM fluorescence, 48 h, basal (AID 1162); settings: higher = more signal; note: test concentration not given here
[12] = adipocyte viability effects, profiling panel, cell-based, 3T3-L1 adipocytes, calcein-AM fluorescence, 48 h, basal (AID 1163); settings: 3T3-L1 adipocytes viability, higher = more signal; note: test concentration not given here
[13] = HepG2 cell viability effects, profiling panel, calcein-AM fluorescence, 48 h, basal (AID 1164); settings: higher = more signal; note: test concentration not given here
[14] = MM1S cell viability effects, profiling panel, calcein-AM fluorescence, 48 h, basal (AID 1165); settings: higher = more signal;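 note: viability of MM1S multiple myeloma cells under basal unstimulated conditions; test concentration not given here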
[15] = basal RPMI8226 viability, no added stimulus, profiling panel, cell-based, calcein-AM fluorescence, 48 h, PK04 Diversity Set (AID 1166); settings: RPMI8226 myeloma viability, higher = more signal;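 note: cells grown under basal conditions without added stimulus; test concentration not given here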
[16] = basal HepG2 mitochondrial membrane potential changes, profiling panel, cell-based, JC-1 fluorescence, 24 h, 100 nL compound (AID 1167); settings: higher = more signal; note: test concentration not given here
[17] = basal 3T3-L1 adipocyte mitochondrial potential changes, profiling panel, cell-based, JC-1 fluorescence, 3T3-L1 adipocytes, 24 h, 100 nL compound (AID 1168); settings: JC-1 mitochondrial fluorescence, higher = more signal, called active from +8 up or from −8 down; note: test concentration not given here
[18] = basal RPMI8226 mitochondrial membrane potential changes, profiling panel, cell-based, JC-1 fluorescence, 24 h, 100 nL compound (AID 1169); settings: RPMI8226 myeloma, JC-1 mitochondrial potential fluorescence, higher = more signal; note: test concentration not given here
[19] = basal MM1S mitochondrial membrane potential changes, profiling panel, cell-based, JC-1 fluorescence, 24 h, 100 nL compound (AID 1170); settings: higher = more signal; note: test concentration not given here
[20] = A549 lung cancer cell viability effects, profiling panel, resazurin fluorescence, 24 h, PK04 Diversity Set (AID 1171); settings: higher = more signal, called active from +8 up or from −8 down; note: test concentration not given here

| Compound | z-score [1] | composite z-score [2] | z-score [3] | z-score [4] | z-score [5] | z-score [6] | z-score [7] | z-score [8] | z-score [9] | z-score [10] | z-score [11] | z-score [12] | z-score [13] | z-score [14] | z-score [15] | z-score [16] | z-score [17] | z-score [18] | z-score [19] | z-score [20] |
| --- | --- | --- | --- | --- | --- | --- | --- | --- | --- | --- | --- | --- | --- | --- | --- | --- | --- | --- | --- | --- |
| COC(=O)[C@@]1(Cc2ccc(F)cc2)[C@H]2c3cc(C(=O)N(C)C)n(Cc4ccc(OC(F)(F)F)cc4)c3C[C@H]2CN1C(=O)c1ccccc1 | -1.4 (inactive) | 0.651 | -0.0341 (inactive) | 0.673 (inactive) | -0.0751 (inactive) | 0.692 (inactive) | -0.139 | 0.195 (inactive) | -0.44 (inactive) | 0.205 | -0.524 | -0.859 | -0.51 | -0.225 | 0.218 | -0.0759 | -0.392 (inactive) | -0.0137 | -0.276 | -0.914 (inactive) |
| [N-]=[N+]=Nc1ccccc1C[C@]1(C(=O)N2CCOCC2)COC(c2ccc(OCCCO)cc2)=N1 | 1.59 (inactive) | 0.401 | 24.6 (active) | 7.83 (inactive) | 1.52 (inactive) | -0.779 (inactive) | 0.779 | -3.84 (inactive) | -0.00663 (inactive) | -1.73 | 0.462 | 1.31 | -0.603 | -1.43 | -0.314 | 0.943 | -0.491 (inactive) | -0.571 | 0.615 | 1.63 (inactive) |
| COC(=O)C1(CC(C)C)C=C2C(=C(c3ccccc3)C(=O)C2C)CN1 (stereo not given) | -1.03 (inactive) | 1.58 | 1.28 (inactive) | -0.382 (inactive) | 0.806 (inactive) | 0.323 (inactive) | 0.54 | -0.00718 (inactive) | -1.48 (inactive) | -2.44 | -0.837 | -0.16 | 0.0661 | 0.601 | -0.12 | 0.0103 | -1.81 (inactive) | -0.604 | -1.1 | -0.614 (inactive) |
| CC(=O)NCCCC[C@@H]1NC(=O)[C@@H]2C[C@H](C(=O)NCCCCCN)[C@H](c3ccc(O)cc3)N2C1=O | 2.04 (inactive) | 0.482 | 1.46 (inactive) | 0.374 (inactive) | 0.45 (inactive) | 0.301 (inactive) | 0.856 | 1.93 (inactive) | 0.0542 (inactive) | 2.86 | -0.185 | 0.42 | -0.512 | -0.449 | -0.131 | 0.651 | -0.00185 (inactive) | -0.673 | 0.774 | -1.42 (inactive) |
| C=CCNC(=O)[C@H]1[C@@H]2C(=O)O[C@@H](c3ccccc3)[C@@H](c3ccccc3)N2[C@@H](c2ccccc2OCCO)[C@]12C(=O)N(C(=O)OCCOC)c1ccc(C#CC3(O)CCCCCC3)cc12 | 1.49 (inactive) | 0.25 | 1.58 (inactive) | 0.166 (inactive) | -0.236 (inactive) | -1.57 (inactive) | 2.01 | 1.52 (inactive) | 1.07 (inactive) | 0.729 | -0.293 | 0.905 | -0.0307 | -3.15 | -4.56 | -0.341 | 1.18 (inactive) | -1.14 | -1.7 | -2.4 (inactive) |
